# Test results as given in PubChem BioAssay.
# Active and inactive are the calls of the source.
# Key:
# [1] = system: Plasmodium falciparum Sir2 (PF13_0152, Sir2A); assay: Plasmodium falciparum Sir2A binding compounds – biochemical, small-molecule microarray, 635 nm fluorescence, primary screen (AID 1098); details: fluorescence 635 nm, higher = more signal;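 further: score merges spot fluorescence intensity with its signal-to-noise ratio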
# [2] = probe aDKK1 binding to arrayed compounds – biochemical, biotinylated probe, 635/667 nm fluorescence, primary screen (AID 1099); details: small-molecule microarray, higher = more signal;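 further: score merges 667nm spot fluorescence with signal to noise across triplicate slides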
# [3] = probe aCHRDL2 binding to arrayed compounds – biochemical, biotinylated probe, 635/667 nm fluorescence, primary screen (AID 1100); details: small-molecule microarray, higher = more signal
# [4] = change in splice reporter luminescence, either direction, cell-based, HEK293, spliceosome inhibition project, primary screen (AID 1101); details: HEK293 splicing luciferase reporter, 24 h, higher = more signal, called active from +8 up or from −8 down;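 further: HEK293 cells carrying a splicing-competent luciferase reporter gene; test concentration not given here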
# [5] = target: Fibroblast growth factor 10 (Homo sapiens) (UniProt O15520); assay: compounds binding fibroblast growth factor 10 – biochemical, small-molecule microarray, 635 nm fluorescence, primary screen (AID 1102); details: FGF10 binding, fluorescence 635 nm, higher = more signal
# [6] = system: glycogen synthase kinase-3 (GSK3A per assay name; protocol says GSK3B); assay: compounds binding glycogen synthase kinase-3 – biochemical, small-molecule microarray, 635 nm fluorescence, GSK3A, primary screen (AID 1103); details: fluorescence 635 nm, higher = more signal; further: the record names both GSK3A and GSK3B
# [7] = target: Epidermal growth factor receptor (Homo sapiens) (UniProt P00533); assay: compounds binding epidermal growth factor receptor – biochemical, small-molecule microarray, 635 nm fluorescence, primary screen (AID 1104); details: EGFR binding, higher = more signal;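 further: score merges 667 nm emission intensity with spot signal to noise over triplicate slides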
# [8] = target: Follistatin-related protein 3 (Homo sapiens) (UniProt O95633); assay: compounds binding follistatin-related protein 3 – biochemical, small-molecule microarray, 635 nm fluorescence, primary screen (AID 1105); details: FSTL3 binding, higher = more signal;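 further: score merges emission near 667 nm and signal to noise per printed spot across three slides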
# [9] = target: Dickkopf-related protein 1 (Homo sapiens) (UniProt O94907); assay: small molecules binding DKK1 protein – biochemical, small-molecule microarray, 635 nm fluorescence scan, primary screen (AID 1106); details: higher = more signal;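 further: score merges emission near 667 nm with signal to noise over three replicate slides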
# [10] = system: Inhibin beta A chain (activin A); assay: small molecules binding activin A – biochemical, small-molecule microarray, 635 nm fluorescence scan, primary screen (AID 1107); details: INHBA, higher = more signal;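 further: mouse activin A protein probed at 4.33 µg/mL on printed slides; score merges bound-protein fluorescence near 667 nm with spot signal-to-noise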
# [11] = system: Human papillomavirus type 1a protein E7 (residues 44-93); assay: small molecules binding HPV E7 44-93 – biochemical, small-molecule microarray, residues 44-93, 635 nm fluorescence, primary screen (AID 1108); details: fluorescence 635 nm, higher = more signal;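 further: E7 fragment applied at 1 µg/mL in TBST for 1 h at 4 C; score combines spot fluorescence with its signal to noise ratio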
# [12] = hepatitis C replication reporter changes, two-sided – Huh7 cells, luciferase reporter, HCV replication inhibitor project, primary screen (AID 1109); details: Huh7 HCV replicon luciferase reporter, 48 h; higher = more signal;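 further: huh7 hepatoma cells harbouring a luciferase neomycin HCV replicon reporter; luciferase luminescence as measure of HCV replicon replication; test concentration not given here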
# [13] = target: Left-right determination factor 2 (Homo sapiens) (UniProt O00292); assay: small molecules binding LEFTY2 protein – biochemical, small-molecule microarray, 635 nm fluorescence scan, primary screen (AID 1110); details: higher = more signal
# [14] = target: Calmodulin-1 (Homo sapiens) (UniProt P0DP23); assay: small molecules binding calmodulin-1 with EGTA – biochemical, small-molecule microarray, Cy5-labelled CALM1, profiling panel (AID 1111); details: Cy5-CALM1 binding fluorescence, higher = more signal;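 further: labelled calmodulin applied in Tris saline Tween buffer holding calcium plus EGTA and DTT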
# [15] = target: Calmodulin-1 (Homo sapiens) (UniProt P0DP23); assay: small molecules binding Ca-loaded calmodulin-1 – biochemical, small-molecule microarray, Cy5-labelled CALM1, plus calcium, artefact control for SMM control-protein annotation, profiling panel (AID 1112); details: Cy5-CALM1 binding fluorescence, higher = more signal;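 further: score merges spot fluorescence with signal to noise from triplicate slides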
# [16] = probe aWnt5a binding to arrayed compounds – biochemical, biotinylated probe, 635/667 nm fluorescence, primary screen (AID 1113); details: small-molecule microarray, higher = more signal;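 further: score merges 667 nm fluorescence intensity with signal-to-noise per printed feature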
# [17] = probe aShh binding to arrayed compounds – biochemical, biotinylated probe, 635/667 nm fluorescence, primary screen (AID 1114); details: small-molecule microarray, higher = more signal;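 further: probe is biotin-labelled aShh protein from a stem cell growth factor screen; measures binding of labelled protein to compounds printed on the slide; score merges feature fluorescence at 667 nm with signal-to-noise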
# [18] = probe aNog binding to arrayed compounds – biochemical, biotinylated probe, 635/667 nm fluorescence, primary screen (AID 1115); details: small-molecule microarray, higher = more signal;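 further: probe is biotinylated aNog protein used at 0.15 µg/mL for 1 h at 4 C; z-score combines 667 nm fluorescence of each spot with its signal to noise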
# [19] = target: Torsin-1A-interacting protein 1 (Homo sapiens) (UniProt Q5JTV8); assay: compound microarray binding of lysate hLAP1 – cell lysate, small-molecule microarray, COS7 lysate, 635/667 nm fluorescence, primary screen (AID 1116); details: 635 nm fluorescence, higher = more signal
# [20] = target: Alpha-bungarotoxin (Bungarus multicinctus) (UniProt P60615); assay: compounds binding labelled alpha-BTX control protein – biochemical, small-molecule microarray, Alexa647 label, 635/667 nm fluorescence, artefact control for SMM control protein annotation, profiling panel (AID 1117); details: alpha-BTX-A647 binding fluorescence, higher = more signal
# Chain of Alpha-bungarotoxin (Bungarus multicinctus) (P60615 whole entry, looked up): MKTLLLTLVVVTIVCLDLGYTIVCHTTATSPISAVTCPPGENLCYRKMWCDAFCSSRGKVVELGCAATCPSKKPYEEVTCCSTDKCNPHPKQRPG
# Chain of Torsin-1A-interacting protein 1 (Homo sapiens) (Q5JTV8 whole entry, looked up): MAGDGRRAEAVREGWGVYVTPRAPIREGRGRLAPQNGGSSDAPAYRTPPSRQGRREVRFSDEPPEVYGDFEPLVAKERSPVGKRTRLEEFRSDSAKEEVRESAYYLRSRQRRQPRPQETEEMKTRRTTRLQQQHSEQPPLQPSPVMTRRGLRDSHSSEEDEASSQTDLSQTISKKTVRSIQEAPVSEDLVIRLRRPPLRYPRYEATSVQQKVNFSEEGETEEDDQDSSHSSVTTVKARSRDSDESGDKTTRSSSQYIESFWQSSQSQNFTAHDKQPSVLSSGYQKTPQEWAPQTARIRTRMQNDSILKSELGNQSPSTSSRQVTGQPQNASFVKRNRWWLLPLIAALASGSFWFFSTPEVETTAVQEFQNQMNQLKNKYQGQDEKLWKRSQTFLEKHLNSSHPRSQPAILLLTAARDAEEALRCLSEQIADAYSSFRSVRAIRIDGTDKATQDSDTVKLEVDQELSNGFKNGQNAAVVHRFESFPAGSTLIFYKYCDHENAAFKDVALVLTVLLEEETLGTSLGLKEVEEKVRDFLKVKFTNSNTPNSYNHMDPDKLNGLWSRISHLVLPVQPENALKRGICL
# Chain of Epidermal growth factor receptor (Homo sapiens) (P00533 whole entry, looked up): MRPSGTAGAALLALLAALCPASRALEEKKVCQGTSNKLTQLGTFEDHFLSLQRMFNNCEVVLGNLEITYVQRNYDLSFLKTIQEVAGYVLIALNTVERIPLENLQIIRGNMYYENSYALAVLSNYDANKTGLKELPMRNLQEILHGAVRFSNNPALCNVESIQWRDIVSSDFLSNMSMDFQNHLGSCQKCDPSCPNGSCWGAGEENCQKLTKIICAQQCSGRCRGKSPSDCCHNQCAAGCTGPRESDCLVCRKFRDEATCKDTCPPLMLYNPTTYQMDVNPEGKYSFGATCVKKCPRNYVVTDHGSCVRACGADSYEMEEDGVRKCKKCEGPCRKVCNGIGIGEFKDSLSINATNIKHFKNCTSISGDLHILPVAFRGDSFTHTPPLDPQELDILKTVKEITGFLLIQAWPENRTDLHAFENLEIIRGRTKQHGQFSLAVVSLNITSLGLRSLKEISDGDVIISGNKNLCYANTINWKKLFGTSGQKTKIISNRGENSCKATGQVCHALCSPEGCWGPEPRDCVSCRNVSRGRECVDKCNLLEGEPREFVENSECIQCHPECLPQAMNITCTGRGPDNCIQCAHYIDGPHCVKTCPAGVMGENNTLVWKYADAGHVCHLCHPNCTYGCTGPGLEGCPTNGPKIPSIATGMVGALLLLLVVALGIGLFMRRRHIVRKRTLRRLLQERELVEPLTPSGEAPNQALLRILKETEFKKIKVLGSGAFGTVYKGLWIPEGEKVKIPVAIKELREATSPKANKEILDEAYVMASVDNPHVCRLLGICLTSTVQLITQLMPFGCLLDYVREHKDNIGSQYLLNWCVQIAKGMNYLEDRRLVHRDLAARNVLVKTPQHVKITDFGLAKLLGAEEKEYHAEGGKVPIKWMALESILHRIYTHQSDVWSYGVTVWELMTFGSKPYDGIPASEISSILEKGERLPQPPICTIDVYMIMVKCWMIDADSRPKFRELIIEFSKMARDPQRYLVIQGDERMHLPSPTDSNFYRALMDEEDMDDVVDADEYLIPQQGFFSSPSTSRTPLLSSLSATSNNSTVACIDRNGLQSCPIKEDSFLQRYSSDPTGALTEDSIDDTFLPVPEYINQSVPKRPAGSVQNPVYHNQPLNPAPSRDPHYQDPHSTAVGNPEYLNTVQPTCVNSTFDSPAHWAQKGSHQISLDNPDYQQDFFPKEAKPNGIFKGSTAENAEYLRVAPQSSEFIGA
# Chain of Fibroblast growth factor 10 (Homo sapiens) (O15520 whole entry, looked up): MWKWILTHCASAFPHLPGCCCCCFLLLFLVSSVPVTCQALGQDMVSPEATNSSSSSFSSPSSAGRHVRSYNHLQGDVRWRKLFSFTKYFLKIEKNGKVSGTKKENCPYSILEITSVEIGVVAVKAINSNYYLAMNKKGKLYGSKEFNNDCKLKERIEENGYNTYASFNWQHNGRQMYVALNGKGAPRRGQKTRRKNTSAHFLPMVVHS
# Chain of Left-right determination factor 2 (Homo sapiens) (O00292 whole entry, looked up): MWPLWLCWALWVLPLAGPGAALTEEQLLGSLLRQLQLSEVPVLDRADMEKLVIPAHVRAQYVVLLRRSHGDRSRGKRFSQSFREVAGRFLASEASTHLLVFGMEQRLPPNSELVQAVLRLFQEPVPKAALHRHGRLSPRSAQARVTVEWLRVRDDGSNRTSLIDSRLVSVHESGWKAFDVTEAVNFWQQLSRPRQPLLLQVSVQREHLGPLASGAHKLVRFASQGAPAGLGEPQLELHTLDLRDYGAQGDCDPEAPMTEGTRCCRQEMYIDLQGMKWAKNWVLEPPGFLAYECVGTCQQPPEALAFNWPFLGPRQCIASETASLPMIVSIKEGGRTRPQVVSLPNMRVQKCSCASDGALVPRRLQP
# Chain of Follistatin-related protein 3 (Homo sapiens) (O95633 whole entry, looked up): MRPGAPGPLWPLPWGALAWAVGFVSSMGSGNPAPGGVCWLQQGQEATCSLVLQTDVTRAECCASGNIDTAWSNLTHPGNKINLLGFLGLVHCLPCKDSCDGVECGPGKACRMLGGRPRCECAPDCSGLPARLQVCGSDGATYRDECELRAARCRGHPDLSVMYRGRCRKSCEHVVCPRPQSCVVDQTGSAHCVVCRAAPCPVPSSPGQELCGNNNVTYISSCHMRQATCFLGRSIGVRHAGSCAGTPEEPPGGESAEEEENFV
# Chain of Dickkopf-related protein 1 (Homo sapiens) (O94907 whole entry, looked up): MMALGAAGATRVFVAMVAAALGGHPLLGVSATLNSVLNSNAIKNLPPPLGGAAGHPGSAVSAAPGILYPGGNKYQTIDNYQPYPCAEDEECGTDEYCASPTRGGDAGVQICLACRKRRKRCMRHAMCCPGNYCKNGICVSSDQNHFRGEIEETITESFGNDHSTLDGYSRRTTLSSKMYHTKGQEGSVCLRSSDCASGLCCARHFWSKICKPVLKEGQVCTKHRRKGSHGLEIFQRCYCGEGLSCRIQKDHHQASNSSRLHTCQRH
Compound,composite z-score [1],composite z-score [2],composite z-score [3],z-score [4],composite z-score [5],composite z-score [6],composite z-score [7],composite z-score [8],composite z-score [9],composite z-score [10],composite z-score [11],z-score [12],composite z-score [13],composite z-score [14],composite z-score [15],composite z-score [16],composite z-score [17],composite z-score [18],composite z-score [19],composite z-score [20]
[N-]=[N+]=NCc1ccccc1[C@@H]1OC(c2ccc(OCCCO)cc2)=N[C@]1(Cc1ccccc1N=[N+]=[N-])C(=O)NCC(O)CO (stereo not given in full),1.29,1.28,0.98,1.25 (inactive),0.846,0.898,0.0004,0.418,0.0477,1.22,1.18,-1.41,-0.262,2.58,1.23,0.61,0.0048,2.34,2.74,0.895
COC(=O)C[C@H]1O[C@@]2(C[C@@H]1[Si](C)(C)C)C(=O)N(C)c1ccccc12,0.0786,-0.251,-0.52,-0.662 (inactive),0.955,0.59,0.559,0.612,0.525,-1.08,1.06,-0.83,0.392,-0.197,-0.273,-0.0643,-0.362,0.273,-0.116,0.586
COc1ccc(C(O)C2C=CC3C(=O)NC(=O)C3N2Nc2ccc(Cl)cc2Cl)c2ccccc12 (stereo not given),0.828,0.913,1.15,-0.744 (inactive),0.0892,0.15,-0.582,0.483,-0.284,1.14,0.795,-0.0178,-0.65,2.02,1.08,-0.181,-0.116,-1.02,0.693,1.17
C[N+](C)(C)CCCC[C@@H]1NC(=O)[C@H]2C[C@@H](C(=O)NCCCCCNC(=O)CS)[C@@H](c3cccc(OCCO)c3)N2C1=O,1.57,0.242,0.47,1.12 (inactive),-0.166,0.272,0.412,-0.664,0.0501,0.761,-0.0364,-0.709,-0.259,-0.0728,0.297,-0.103,-0.0626,-0.234,0.707,-0.307
COCCOC(=O)N1C(=O)[C@@]2(c3cc(C#Cc4ccc(OC)cc4)ccc31)[C@H](c1ccc(OCCO)cc1)N1[C@H](c3ccccc3)[C@H](c3ccccc3)OC(=O)[C@H]1[C@@H]2C(=O)NC[C@H](O)c1ccccc1,1.38,0.92,0.537,-0.279 (inactive),1.16,1.27,0.696,0.475,0.473,0.961,1.12,-1.69,1.25,1.15,0.842,0.0078,-0.273,0.338,0.851,1.4
CCOC(=O)C[C@H]1[C@H](OC(=O)c2ccccc2-c2ccccc2)[C@@H](NC(=O)c2ccc3ccccc3c2)c2cc(OCCCO)ccc2N1C(=O)Cc1ccc(OC)cc1,-0.332,0.29,0.58,-0.897 (inactive),0.125,-0.914,-0.201,-0.517,0.225,0.892,-0.201,-1.6,0.23,0.115,0.0612,-0.0643,0.112,0.257,-0.0261,0.264
